Assay outcomes from PubChem BioAssay.
ALDH1A1 block = ALDH1A1 (human) enzyme inhibition | P00352 | 220,000 compounds, 7.3% hits | Purified ALDH1A1, NADH fluorescence, propionaldehyde substrate | Potency, µM (titrated, usually from 75.3 µM), most hits filed as inhibitors
Target sequence (P00352 whole entry, looked up): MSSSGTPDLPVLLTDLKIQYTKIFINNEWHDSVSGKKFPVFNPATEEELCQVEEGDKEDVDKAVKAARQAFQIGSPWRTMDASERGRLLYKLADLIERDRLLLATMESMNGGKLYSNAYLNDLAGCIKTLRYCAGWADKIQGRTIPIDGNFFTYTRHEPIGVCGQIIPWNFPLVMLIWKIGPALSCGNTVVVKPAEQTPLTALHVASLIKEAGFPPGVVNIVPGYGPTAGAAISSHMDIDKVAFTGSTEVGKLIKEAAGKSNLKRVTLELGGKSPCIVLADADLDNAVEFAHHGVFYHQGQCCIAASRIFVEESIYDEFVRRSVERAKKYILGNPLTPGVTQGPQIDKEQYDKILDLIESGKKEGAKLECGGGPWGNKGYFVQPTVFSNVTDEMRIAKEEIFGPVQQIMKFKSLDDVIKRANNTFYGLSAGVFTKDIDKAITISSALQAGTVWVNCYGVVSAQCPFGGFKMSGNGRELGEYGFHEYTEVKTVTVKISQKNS
HPGD block = inhibitors of human 15-hydroxyprostaglandin dehydrogenase (HPGD) | purified HPGD, NADH fluorescence kinetic, PGE2 substrate | Potency, µM, hits mostly inhibitors | 150,000 compounds, 4.3% hits
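20 nM HPGD preincubated 15 min at room temperature with compound in 50 mM Tris-HCl pH 8, 0.01% Tween 20. Started with 1 mM NAD+ and 30 uM prostaglandin E2; NADH fluorescence (360/450 nm) read 5 times over 30-s intervals, last minus first.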
PNC assembly inh = perinucleolar compartment assembly inhibition | PC3M PTB-GFP, PNC prevalence imaging, 16 h; stronger effect = lower value | activity change (PNC), negative = inhibition, % at 10 µM | 140,000 compounds, 3.1% hits;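 active = readout at or below -70, meaning at least 70% loss of cells showing the perinucleolar compartment, a nuclear body marking cancer cells; inconclusive = readout between -30 and a set limit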
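PC3M cells stably expressing PTB-GFP, 750–1000 cells/well, treated 16 h at 37 °C with compound (23 nl of library stock), in duplicate. After paraformaldehyde fixation and Hoechst stain, imaged at 20x; PNC prevalence scored by image analysis.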
Of the large screens only hits and unclear results are named; the others gave an inactive call; ! = repeats disagree. Only some compounds are listed: those with a hit (about 11% of all), similar ones and a draw of the others. Unless noted, calls follow the shape of the dose curve; as a rule, active = well fitted inhibition curve with a large enough effect (not every such curve was filed as active); inconclusive = small, poorly fitted or top-dose-only effect, or another doubt; inactive = no such curve, though single readings can be large or run the other way.

Cc1cccc(C)c1NS(=O)(=O)c1ccc(F)cc1	none
CN(C(=O)COC(=O)c1ccc2[nH]c3c(c2c1)CCCC3)C1CCS(=O)(=O)C1 (centres undefined)	none (no result: HPGD block, PNC assembly inh)
O=C(CCN1C(=O)COc2ccccc21)NCCC1=CCCCC1	ALDH1A1 block 32µM, PNC assembly inh inconclusive
CC(=O)Nc1ccccc1OCC(=O)NCCc1ccc(Cl)cc1Cl	PNC assembly inh inconclusive (no result: HPGD block)
CC1CCC2C(=O)N3C(CCC(C)[C@H]3c3ccccc3Br)C(=O)N2C1c1ccccc1Br (some centres undefined)	none (no result: HPGD block, PNC assembly inh)
CCOc1ccc(NC(=S)Nc2cc(-c3ccccc3)[nH]n2)cc1	ALDH1A1 block 13µM
c1csc(CNc2ccnc(-c3ccoc3)n2)c1	ALDH1A1 block 11µM (no result: HPGD block, PNC assembly inh)
COC(=O)CCC(C)C1CCC2C3CC[C@H]4CC(O)CC[C@@]4(C)C3CC(O)[C@]12C (some centres undefined)	none (no result: PNC assembly inh)
COc1ccc(CNC(=O)c2cnccn2)cc1	none
Cc1cc(C)n(-c2ncccc2[N+](=O)[O-])n1	none (no result: HPGD block, PNC assembly inh)
CCOC(=O)C(Cc1ccc(OC)c([N+](=O)[O-])c1)NC(=O)CCC(=O)Nc1ccc(C)cc1 (centres undefined)	ALDH1A1 block 14µM (no result: HPGD block, PNC assembly inh)
CCOC(=O)c1cc(CC)sc1/N=C/C1C(=O)CCCC1=O	none (no result: HPGD block, PNC assembly inh)
C=CCN1C(=O)NC(c2ccccc2)(C(F)(F)F)S/C1=C(\C#N)c1nnc(N2CCOCC2)n1-c1ccccc1 (centres undefined)	ALDH1A1 block inconclusive
O=C(O)CSc1nnc(SCc2cccc3ccccc23)s1	ALDH1A1 block inconclusive, HPGD block 16µM
C/C(=N\NC(=O)c1cccc(Br)c1)c1ccc(Br)cc1	none
CCCCN(CC)C(=O)CN1C(=O)c2ccccc2C1=O	none
CCN(C(=O)Cn1cnc2cc([N+](=O)[O-])ccc2c1=O)C1CCS(=O)(=O)C1 (centres undefined)	none (no result: HPGD block, PNC assembly inh)
CN(C)c1cccc(C(=O)OC(C(=O)Nc2ccc([N+](=O)[O-])cc2Br)c2ccccc2)c1 (centres undefined)	none
Cc1cccc(C(=O)O/N=C(\c2ccccc2)c2cccnc2)c1	ALDH1A1 block 16µM
CN(C)C(=O)COc1ccc(Oc2ccccc2)cc1	none (no result: HPGD block, PNC assembly inh)
CCOc1cc(NC(=S)NCCCN2CCOCC2)c(OCC)cc1NC(=O)CC(C)C	none
O=C1C[C@@H](O)[C@@H](O)[C@H]2[C@@H]3C(=O)N(Cc4ccccc4)C(=O)[C@@H]3CC[C@H]12	none (no result: HPGD block, PNC assembly inh)
COc1nc(NCCO)nc(Nc2ccc([N+](=O)[O-])cc2)n1	ALDH1A1 block inconclusive, HPGD block 20µM
CCOC(=O)CCC(=O)N1CCOCCOCCN(C(=O)CCC(=O)OCC)CCOCCOCC1	PNC assembly inh inconclusive
O=C(CSc1nc(C2CCCCC2)nc2ccccc12)NCc1ccc2c(c1)OCO2	none
NCc1ccccc1COc1ccccc1	PNC assembly inh inconclusive
O=C(CSc1nc2cc(Cl)ccc2o1)c1cccs1	HPGD block 14.1µM, PNC assembly inh inconclusive
O=C(CN(CCc1ccccc1)S(=O)(=O)c1ccc(Cl)cc1)N/N=C/c1ccc2c(c1)OCO2	ALDH1A1 block inconclusive
Cc1cc(C)nc(N2CCN(c3nnnn3-c3ccccc3)CC2)n1	ALDH1A1 block 22µM
CCOC(=O)OCC1OC(c2ccccc2)C=CC1Oc1cccc(N(C)C)c1 (centres undefined)	none (no result: HPGD block, PNC assembly inh)
CC1CCN(S(=O)(=O)c2cn(CC(=O)N3CCN(C)CC3)c(=O)c3ccccc23)CC1	ALDH1A1 block inconclusive
CN1CCN(c2ncnc3c2cnn3-c2ccc(Cl)cc2)CC1	none
CCC(C(=O)Nc1sc(C(N)=O)c(C)c1C(=O)OC)c1ccccc1 (centres undefined)	ALDH1A1 block 13µM (no result: HPGD block, PNC assembly inh)
COc1ccc(NC(=O)CSc2cccc3cccnc23)c(OC)c1	none
O=C(O)c1ccccc1C(=O)NNc1cccc(Cl)n1	none (no result: HPGD block, PNC assembly inh)
N=c1nc(N)nc(N)n1-c1ccc(S(N)(=O)=O)cc1	none (no result: PNC assembly inh)
Cc1sc(NC(=O)c2ccccc2)c(C(=O)NCCN(C)C)c1C	none
CC1CCN(C(=S)Nc2ccc3nc4n(c(=O)c3c2)CCCCC4)CC1	ALDH1A1 block inconclusive, HPGD block 13µM, PNC assembly inh inconclusive
CC(C)C[C@H](NC(=O)[C@H](CCC(N)=O)NC(=O)[C@H](CCCCN)NC(=O)[C@H](CCC(N)=O)NC(=O)[C@@H](N)CCC(=O)O)C(=O)N[C@@H](CCC(N)=O)C(=O)O	none (no result: HPGD block, PNC assembly inh)
Cc1nn(C)cc1C(C(=O)NC1CCCCC1)N(Cc1ccc(F)cc1)C(=O)c1cnccn1 (centres undefined)	none (no result: HPGD block, PNC assembly inh)
N/C(Cc1cccc2ccccc12)=N\OC(=O)c1cccs1	none
Cc1n[nH]c(=S)n1/N=C/c1ccc(-c2ccccc2[N+](=O)[O-])o1	ALDH1A1 block 14.1µM, HPGD block 14.1µM
CCN1CCN(c2ncnc3c2oc2nc(C(C)C)c4c(c23)CCC4)CC1	PNC assembly inh inconclusive
O=C(NCc1ccco1)c1cc2c(s1)CCCCC2	ALDH1A1 block 28µM, HPGD block 16µM
COc1ccc(S(=O)(=O)NCC(c2cccnc2)N2CCN(c3ccccc3OC)CC2)cc1C (centres undefined)	ALDH1A1 block inconclusive
CCN1C(=O)C(C(=O)c2ccccc2)SC1=S (centres undefined)	ALDH1A1 block 7.5µM (no result: HPGD block, PNC assembly inh)
O=C(Nc1ccc(N2CCN(C(=O)c3ccco3)CC2)cc1)c1cccnc1Cl	none (no result: HPGD block, PNC assembly inh)
Cc1ccc(S(=O)(=O)N2c3ccccc3NC(=O)C2CC(=O)Nc2ccccc2)cc1 (centres undefined)	ALDH1A1 block 20µM
Cc1ccc(S(=O)(=O)N2CCC(=O)N(C(COCc3ccc(Cl)cc3)C(C)C)CC2)cc1 (centres undefined)	ALDH1A1 block inconclusive, PNC assembly inh -119
CC(C)C[C@H](NC(=O)Nc1ccccc1F)C(=O)O	none
CC(=O)Nc1c(O)nc(SCC(=O)Nc2ccc(C(C)=O)cc2)[nH]c1=O	ALDH1A1 block 11µM
Cc1[nH]c(C)c(CN(C)C)c1CN(C)C	none (no result: PNC assembly inh)
CC(=O)NC(CC(C)C)C(=O)NC(=O)NCc1ccccc1 (centres undefined)	ALDH1A1 block 5µM
CCC(=O)Nc1ccc(S(=O)(=O)N2CCOCC2)cc1	PNC assembly inh -80
COc1ccc(NC(=O)NC2CCN(C(C)C)CC2)c(OC)c1	PNC assembly inh -80
Cc1ccc(-c2nc(S(=O)(=O)c3ccc(F)cc3)c(SCC(=O)NCC3CCCO3)o2)cc1 (centres undefined)	none
O=C(CCN1CCCC1Cc1ccccc1)c1ccc2c(c1)OCCO2 (centres undefined)	ALDH1A1 block 0.035µM
N#Cc1cccc(NC(=O)N2CCC3(CC2)CCN(C(=O)c2cccc(F)c2)CC3)c1	none (no result: PNC assembly inh)
S=c1[nH]ncn1/N=C/c1cccc(Oc2ccccc2)c1	ALDH1A1 block 18µM, HPGD block 10µM
O=C(Nc1ccon1)c1cc2c(s1)CCCCCC2	ALDH1A1 block inconclusive
CC(=O)Nc1ccc2c(c1)nc(CCN1CCN(C)CC1)n2C	none
Cc1noc(C)c1C(=O)OCC(=O)NC1CC1	none
O=C1CCC2c3ccc4ccccc4c3CCN12 (centres undefined)	ALDH1A1 block inconclusive
COc1cccc(NC(=O)CSc2nnc(C)s2)c1	none
C=C[C@@]1(C)CC(=O)[C@@]2(O)[C@@]3(C)[C@@H](O)CCC(C)(C)[C@@H]3[C@H](OC(=O)CCN(C)C)[C@H](OC(C)=O)[C@@]2(C)O1	ALDH1A1 block inconclusive (no result: PNC assembly inh)
CCC1CCCCN1C(=O)CCCOc1ccccc1 (centres undefined)	HPGD block inconclusive
Cc1nc2ccccc2n1C1CC(=O)N(Cc2ccccc2)C1=O (centres undefined)	none
